# Assay results: PubChem BioAssay (EPA / NIEHS)
# Values joined by “and” are separate entries in the source; they are usually repeats but may differ in a detail not shown here. Equal entries are not always repeated. Some structures have more than one record in an assay (separate samples or runs), and their calls can disagree. Active and inactive are the calls of the source. Rule for the calls: active = hit-call score of the fitted dose curve at least 0.9, where 1 is the maximum; inactive = score below 0.9.
# Read-out: Collagen III, COL3A1 (gene 1281)
# Assay: BSK_hDFCGF_CollagenIII: BioMAP Diversity Plus: hDFCGF Assay for Collagen III Biomarker Activity (AID 2283056)
# Details: primary human foreskin fibroblasts; actives raise or lower the signal
# Procedure: BSK_hDFCGF is a cell-based, multiplexed-readout assay that uses foreskin fibroblast, a human skin primary cell, with measurements taken at 24 hours after chemical dosing in a 96-well plate.BSK_hDFCGF_CollagenIII is an assay component measured in the BSK_hDFCGF assay. It measures Collagen antibody related to regulation of gene expression using ELISA technology.Data from the assay component BSK_hDFCGF_CollagenIII was analyzed into 1 assay endpoint. This assay endpoint, BSK_hDFCGF_CollagenIII, was analyzed with bidirectional fitting relative to DMSO as the negative control and baseline of activity. Using a type of binding reporter, gain or loss-of-signal activity can be used to understand changes in the signaling as they relate to the gene COL3A1. Furthermore, this assay endpoint can be referred to as a primary readout, because this assay has produced multiple assay endpoints where this one serves a signaling function. To generalize the intended target to other relatable targets, this assay endpoint is annotated to the cell adhesion molecules intended target family, where the subfamily is collagen.
# The levels of cell surface (or secreted, indicated by the prefix "s") biomarker endpoints were measured by ELISA. Overt cytotoxicity to cells in confluent adherent cultures (all systems other than the BT system) was assessed by measuring total protein levels using sulforhodamine B (SRB) staining in parallel cultures at the time of biomarker measurements, indicated as SRB endpoints. For proliferation assays for adherent cell types, individual cell types are cultured at sub-confluence and relative cell numbers quantified by SRB staining at time points optimized for each system (48 h: 3C and CASM3C systems; 72 h: BT and HDF3CGF systems; 96 h: SAg system). SRB was performed by staining cells with 0.1% SRB after fixation with 10% TCA and reading wells at 560 nm.Viability and proliferation of PBMC (T cells) was quantified by Alamar Blue reduction for the SAg and BT systems. For PBMC viability (referred to as PBMC Cytotoxicity within the assay endpoint names), cells were plated (75,000/well in a 96-well plate) and then chemical samples added for 1 h before addition of activators, SEB and TSST-1 (20 ng/mL final concentration each). Cells were incubated for 90 h. Then, Alamar Blue (20 uL/well) (Invitrogen, Cat DAL1100) was added for 6 h, and the plates were read with a fluorescence microplate reader at 546/580 nm (excitation/emission). For PBMC proliferation, cells were plated and activated as above but incubated for only 16 h prior to addition of Alamar Blue. Plates were read after 6 h.
SMILES,outcome,AC50
C=CC(=O)OCCCCCCCC(C)C,inactive,–
C1CNCCN1,inactive,–
CCCCCCCCCCCC(C)=O,inactive,–
CCc1cccc(C)c1N(C(=O)CS(=O)(=O)O)C(C)COC (stereo not given),inactive,–
Nc1ccc(C(=O)O)cc1,inactive,–
O=C(O)C(F)(F)C(F)(F)C(F)(F)C(F)(F)C(=O)O,inactive,–
CC(C)c1cccc(C(C)C)c1N,inactive,–
CCN1CN(CC)CN(CC)C1,inactive,–
CC(C)CCCCCOC(=O)CS,inactive,–
CCCC(C)C(=O)OCC (stereo not given),inactive,–
CC(Cl)COP(=O)(OCC(C)Cl)OCC(C)Cl (stereo not given),inactive,–
CCOC(=O)C1=NN(c2ccc(Cl)cc2Cl)C(C)(C(=O)OCC)C1 (stereo not given),–,20 µM (active)
CCOC(=O)/C=C\C(=O)OCC,inactive,–
CCCCC1C(=O)N(c2ccccc2)N(c2ccccc2)C1=O,inactive,–
O=C(Oc1ccccc1)c1ccccc1C(=O)Oc1ccccc1,–,11.5 µM (active)
CC=C(C)C=CC=C(C)C,inactive,–
C=CC(=O)NCOCCCC,inactive,–
CC/C=C\C/C=C\C/C=C\CCCCCCCC(=O)OC,–,5.53 µM (active)
O=C1CCCCCCCCCCC1,inactive,–
C=CC(=O)NC(C)(C)C,inactive,–

SMILES,outcome,AC50
CCC1(C)C(=O)N(Cl)C(=O)N1Cl (stereo not given),inactive,–
CCOC(=O)C1=NOC(c2ccccc2)(c2ccccc2)C1,inactive,–
O=C(Cl)c1c(Cl)c(Cl)c(C(=O)Cl)c(Cl)c1Cl,inactive,–
CC/C=C\CCOC(=O)c1ccccc1O,–,11.8 µM (active)
CC(C)C(=O)OCCc1ccccc1,inactive,–
Cc1c(O)cccc1O,inactive,–
Cc1ccc([N+](=O)[O-])cc1N,inactive,–
Nc1cccc(N)n1,inactive,–
COc1ccc(C(=O)/C(Br)=C\C(=O)O)cc1,inactive,13.6 µM (active)
C=CCCCCCCCCC=O,inactive,–
CCCCCCCCCCCC(=O)N(C)CC(=O)O,–,8.61 µM (active) and 24.7 µM (active)
COc1ccc(C(=O)c2ccccc2)c(O)c1,inactive,–
c1ccc(Nc2cccc3ccccc23)cc1,–,17.3 µM (active) and 13.9 µM (active)
CCCCCCCCC(CO)CCCCCC (stereo not given),–,4.17 µM (active)
CCCCCCC=O,inactive,–
c1ccc2sc(SSN3CCOCC3)nc2c1,inactive,–
CCCCCCCO,inactive,–
COC(OC)(C(=O)c1ccccc1)c1ccccc1,inactive,–
O=C1CCCCCCCCCCCN1,inactive,–
